Consider one sequence from publication PMC7862700, “An all-to-all approach to the identification of sequence-specific readers for epigenetic DNA modifications on cytosine”.

Holding throughout (test): DAPPL (digital affinity profiling via proximity ligation, sequencing); 10 mM Tris-HCl pH 7.5, 50 mM NaCl, 1 mM DTT, 4% glycerol, room temperature, 30 min; GST-TFs on glutathione beads, 16-mer random dsDNA library, 0.1% formaldehyde crosslink after washing; high values mean tight binding
The target in assay [1] is T1, FEV (Homo sapiens, UniProt Q99581 1-238).
T1 sequence: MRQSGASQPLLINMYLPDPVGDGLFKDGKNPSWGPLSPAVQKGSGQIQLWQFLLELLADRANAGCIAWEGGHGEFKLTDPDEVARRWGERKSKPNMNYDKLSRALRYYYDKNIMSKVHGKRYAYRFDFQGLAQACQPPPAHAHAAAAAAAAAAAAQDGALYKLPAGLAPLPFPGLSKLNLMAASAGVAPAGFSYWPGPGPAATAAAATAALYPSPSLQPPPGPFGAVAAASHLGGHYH
Conditions: protein: recombinant; tags: N-terminal GST; dsDNA, one strand shown. In short, it runs like this:
(§1)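 Binding signal is given per hexamer as its read frequency for a factor divided by its frequency in the tag-only sample. GST-fused human transcription factors were expressed in yeast, captured on glutathione beads, barcoded with DNA and pooled with that sample, then incubated with 200 nmole of a 16-mer random double-stranded DNA library in Tris/NaCl/DTT/glycerol buffer for 30 min at room temperature. The pools were then washed, crosslinked, proximity-ligated, amplified by PCR and sequenced on an Illumina NextSeq500.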

In assay [2] the target is ETV5 (Homo sapiens, UniProt P41161 1-510). Conditions: protein: recombinant; tags: N-terminal GST; dsDNA, one strand shown. A digest of the protocol:
as §1

The target of assay [3] is HSF1 (Homo sapiens, UniProt Q00613 1-529). Conditions: protein: recombinant; tags: N-terminal GST; chain copies: 3; dsDNA, one strand shown. A digest of the protocol: as §1
Sequence of HSF1 (Q00613 whole entry): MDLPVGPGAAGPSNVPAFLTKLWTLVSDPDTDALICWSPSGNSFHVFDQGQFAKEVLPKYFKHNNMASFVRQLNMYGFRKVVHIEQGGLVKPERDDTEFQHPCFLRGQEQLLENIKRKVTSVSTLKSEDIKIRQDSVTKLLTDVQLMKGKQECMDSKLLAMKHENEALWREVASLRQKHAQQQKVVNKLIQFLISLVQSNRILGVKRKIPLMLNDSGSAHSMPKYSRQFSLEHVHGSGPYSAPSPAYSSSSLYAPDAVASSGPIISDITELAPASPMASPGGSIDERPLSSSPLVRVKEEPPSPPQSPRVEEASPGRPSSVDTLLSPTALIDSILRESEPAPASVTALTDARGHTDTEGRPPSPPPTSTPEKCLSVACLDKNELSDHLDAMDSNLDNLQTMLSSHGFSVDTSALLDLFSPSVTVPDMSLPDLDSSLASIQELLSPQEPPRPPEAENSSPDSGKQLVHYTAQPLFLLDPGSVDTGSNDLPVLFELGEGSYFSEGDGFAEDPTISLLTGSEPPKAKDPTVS
Assay [4] has as its target T2, SPIC (Homo sapiens, UniProt Q8N5J4 1-248).
T2 sequence: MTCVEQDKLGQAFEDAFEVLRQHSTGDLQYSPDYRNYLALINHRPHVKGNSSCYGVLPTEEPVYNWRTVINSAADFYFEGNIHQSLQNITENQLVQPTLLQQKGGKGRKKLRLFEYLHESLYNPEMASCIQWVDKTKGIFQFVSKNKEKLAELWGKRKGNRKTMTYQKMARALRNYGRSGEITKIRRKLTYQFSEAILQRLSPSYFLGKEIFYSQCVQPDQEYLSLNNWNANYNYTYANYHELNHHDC
To be noted: protein: recombinant; tags: N-terminal GST; dsDNA, one strand shown. A digest of the protocol: as §1

Assay [5] concerns the target ELF4 (Homo sapiens, UniProt Q99607 1-663). To be noted: protein: recombinant; tags: N-terminal GST; dsDNA, one strand shown. In short, it runs like this: as §1
Assay [6] deals with T3, ELK4 (Homo sapiens, UniProt P28324-2 1-405).
T3 sequence: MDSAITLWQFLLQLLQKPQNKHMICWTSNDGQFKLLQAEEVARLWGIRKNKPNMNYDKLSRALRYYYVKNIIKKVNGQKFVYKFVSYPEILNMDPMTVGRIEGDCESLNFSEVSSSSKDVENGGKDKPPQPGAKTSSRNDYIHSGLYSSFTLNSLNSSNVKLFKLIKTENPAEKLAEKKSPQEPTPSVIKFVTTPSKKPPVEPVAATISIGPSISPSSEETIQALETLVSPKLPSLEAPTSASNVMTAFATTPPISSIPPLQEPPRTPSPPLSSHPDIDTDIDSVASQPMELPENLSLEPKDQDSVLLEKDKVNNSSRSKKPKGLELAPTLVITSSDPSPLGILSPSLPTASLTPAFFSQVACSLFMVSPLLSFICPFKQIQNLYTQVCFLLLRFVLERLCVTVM
Conditions: protein: recombinant; tags: N-terminal GST; dsDNA, one strand shown. A digest of the protocol:
as §1

The target in assay [7] is T4, ETV2 (Homo sapiens, UniProt O00321 1-342).
T4 sequence: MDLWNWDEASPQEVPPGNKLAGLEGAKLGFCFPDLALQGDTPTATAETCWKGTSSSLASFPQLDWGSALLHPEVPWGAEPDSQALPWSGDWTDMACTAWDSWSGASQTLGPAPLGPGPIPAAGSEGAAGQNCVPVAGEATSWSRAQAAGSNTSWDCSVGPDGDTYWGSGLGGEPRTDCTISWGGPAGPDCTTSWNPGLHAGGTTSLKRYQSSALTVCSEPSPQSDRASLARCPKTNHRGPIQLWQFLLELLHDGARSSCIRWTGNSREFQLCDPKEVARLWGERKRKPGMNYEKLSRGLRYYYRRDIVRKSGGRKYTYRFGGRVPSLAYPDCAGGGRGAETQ
Conditions: protein: recombinant; tags: N-terminal GST; dsDNA, one strand shown. A digest of the protocol: as §1

Assay [8] concerns the target T5, ELF3 (Homo sapiens, UniProt P78545 1-371).
T5 sequence: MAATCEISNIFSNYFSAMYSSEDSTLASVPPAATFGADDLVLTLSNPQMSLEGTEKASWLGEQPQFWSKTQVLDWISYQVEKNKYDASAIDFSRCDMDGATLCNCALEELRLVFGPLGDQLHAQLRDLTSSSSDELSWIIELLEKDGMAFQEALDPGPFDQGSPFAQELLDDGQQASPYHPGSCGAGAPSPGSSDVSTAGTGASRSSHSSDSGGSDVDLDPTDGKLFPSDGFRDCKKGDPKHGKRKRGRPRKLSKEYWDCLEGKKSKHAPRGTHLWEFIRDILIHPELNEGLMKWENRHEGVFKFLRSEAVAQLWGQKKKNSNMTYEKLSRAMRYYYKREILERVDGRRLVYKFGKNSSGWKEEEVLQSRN
To be noted: protein: recombinant; tags: N-terminal GST; dsDNA, one strand shown. A digest of the protocol:
as §1

In assay [9] the target is CRX (Homo sapiens, UniProt O43186 1-299). To be noted: protein: recombinant; tags: N-terminal GST; dsDNA, one strand shown. In short, it runs like this:
as §1

Assay [10] addresses ETV1 (Homo sapiens, UniProt P50549 1-477). To be noted: protein: recombinant; tags: N-terminal GST; dsDNA, one strand shown. A digest of the protocol:
as §1

Assay [11] deals with T6, ERF (Homo sapiens, UniProt P50548 1-548).
T6 sequence: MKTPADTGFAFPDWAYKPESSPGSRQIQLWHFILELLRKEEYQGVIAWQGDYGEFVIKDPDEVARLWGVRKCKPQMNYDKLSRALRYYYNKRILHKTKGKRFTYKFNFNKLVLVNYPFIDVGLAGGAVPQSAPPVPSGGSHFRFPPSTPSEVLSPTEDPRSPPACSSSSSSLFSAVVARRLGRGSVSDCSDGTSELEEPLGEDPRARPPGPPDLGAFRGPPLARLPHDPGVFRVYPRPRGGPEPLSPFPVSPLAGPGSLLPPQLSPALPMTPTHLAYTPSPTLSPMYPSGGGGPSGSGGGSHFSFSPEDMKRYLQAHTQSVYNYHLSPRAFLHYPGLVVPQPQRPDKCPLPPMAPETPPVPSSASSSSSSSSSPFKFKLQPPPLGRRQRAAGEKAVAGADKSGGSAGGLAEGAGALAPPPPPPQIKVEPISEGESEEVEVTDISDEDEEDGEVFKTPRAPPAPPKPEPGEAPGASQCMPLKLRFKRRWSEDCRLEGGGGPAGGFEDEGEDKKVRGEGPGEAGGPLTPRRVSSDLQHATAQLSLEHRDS
Conditions: protein: recombinant; tags: N-terminal GST; dsDNA, one strand shown. A digest of the protocol:
as §1

Assay [12] deals with T7, ETV3L (Homo sapiens, UniProt Q6ZN32 1-361).
T7 sequence: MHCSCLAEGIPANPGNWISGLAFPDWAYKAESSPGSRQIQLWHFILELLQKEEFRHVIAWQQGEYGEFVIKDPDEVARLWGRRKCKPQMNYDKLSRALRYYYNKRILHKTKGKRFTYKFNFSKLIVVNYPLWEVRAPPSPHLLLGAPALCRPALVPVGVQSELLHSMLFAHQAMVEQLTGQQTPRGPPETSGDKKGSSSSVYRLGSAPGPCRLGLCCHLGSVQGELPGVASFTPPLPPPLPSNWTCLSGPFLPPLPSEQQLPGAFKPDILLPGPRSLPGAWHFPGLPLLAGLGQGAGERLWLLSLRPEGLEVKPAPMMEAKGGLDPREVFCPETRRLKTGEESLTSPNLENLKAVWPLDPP
Conditions: protein: recombinant; tags: N-terminal GST; dsDNA, one strand shown. A digest of the protocol:
as §1

Assay [13] addresses T8, ETS2 (Homo sapiens, UniProt P15036 1-469).
T8 sequence: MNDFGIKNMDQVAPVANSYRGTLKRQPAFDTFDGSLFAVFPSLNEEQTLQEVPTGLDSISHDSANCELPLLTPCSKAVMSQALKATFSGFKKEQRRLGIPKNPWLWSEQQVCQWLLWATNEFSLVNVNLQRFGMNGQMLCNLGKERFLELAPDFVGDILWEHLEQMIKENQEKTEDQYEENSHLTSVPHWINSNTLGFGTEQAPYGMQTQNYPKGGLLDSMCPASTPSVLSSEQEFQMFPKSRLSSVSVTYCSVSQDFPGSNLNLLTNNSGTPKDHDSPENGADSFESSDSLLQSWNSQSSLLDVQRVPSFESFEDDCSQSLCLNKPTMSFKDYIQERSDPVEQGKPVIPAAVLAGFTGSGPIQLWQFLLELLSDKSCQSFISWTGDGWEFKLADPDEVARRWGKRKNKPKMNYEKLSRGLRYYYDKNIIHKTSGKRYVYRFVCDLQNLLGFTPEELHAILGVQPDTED
Conditions: protein: recombinant; tags: N-terminal GST; dsDNA, one strand shown. In short, it runs like this:
as §1

Assay [14] addresses T9, SPDEF (Homo sapiens, UniProt O95238 1-335).
T9 sequence: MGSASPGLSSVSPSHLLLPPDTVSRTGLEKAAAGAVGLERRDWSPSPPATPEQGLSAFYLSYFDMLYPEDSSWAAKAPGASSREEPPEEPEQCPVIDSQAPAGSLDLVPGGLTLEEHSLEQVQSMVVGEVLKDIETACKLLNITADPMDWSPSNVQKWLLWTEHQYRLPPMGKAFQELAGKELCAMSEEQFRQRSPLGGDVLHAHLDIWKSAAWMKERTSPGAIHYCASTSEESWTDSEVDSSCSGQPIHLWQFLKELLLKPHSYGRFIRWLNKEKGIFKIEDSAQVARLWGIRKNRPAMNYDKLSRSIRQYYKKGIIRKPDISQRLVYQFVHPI
Conditions: protein: recombinant; tags: N-terminal GST; dsDNA, one strand shown. A digest of the protocol: as §1

The target in assay [15] is T10, ETV7 (Homo sapiens, UniProt Q9Y603 1-341).
T10 sequence: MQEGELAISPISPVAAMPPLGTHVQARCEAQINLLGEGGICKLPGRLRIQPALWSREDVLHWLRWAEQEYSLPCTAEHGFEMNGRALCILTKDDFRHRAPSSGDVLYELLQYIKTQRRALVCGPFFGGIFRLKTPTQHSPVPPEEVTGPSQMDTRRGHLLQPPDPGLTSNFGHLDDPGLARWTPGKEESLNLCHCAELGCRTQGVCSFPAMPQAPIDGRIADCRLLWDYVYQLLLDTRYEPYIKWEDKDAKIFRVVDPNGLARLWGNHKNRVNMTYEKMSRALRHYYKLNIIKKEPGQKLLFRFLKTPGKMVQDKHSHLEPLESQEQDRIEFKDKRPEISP
To be noted: protein: recombinant; tags: N-terminal GST; dsDNA, one strand shown. A digest of the protocol: as §1

Assay [16] addresses T11, ELF5 (Homo sapiens, UniProt Q9UKW6-2 1-255).
T11 sequence: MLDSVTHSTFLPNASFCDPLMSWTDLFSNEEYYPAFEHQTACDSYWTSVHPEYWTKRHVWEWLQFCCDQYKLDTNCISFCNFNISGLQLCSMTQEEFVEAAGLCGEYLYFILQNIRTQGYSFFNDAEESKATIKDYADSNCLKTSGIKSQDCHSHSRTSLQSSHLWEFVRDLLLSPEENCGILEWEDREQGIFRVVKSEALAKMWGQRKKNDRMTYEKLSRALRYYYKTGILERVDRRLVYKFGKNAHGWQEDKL
To be noted: protein: recombinant; tags: N-terminal GST; dsDNA, one strand shown. A digest of the protocol: as §1

Assay [17] addresses T12, ETV3 (Homo sapiens, UniProt P41162-2 1-143).
T12 sequence: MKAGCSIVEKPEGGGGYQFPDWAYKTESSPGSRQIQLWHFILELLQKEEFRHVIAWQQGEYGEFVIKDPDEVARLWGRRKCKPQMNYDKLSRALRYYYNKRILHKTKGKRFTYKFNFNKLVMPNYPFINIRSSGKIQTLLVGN
Conditions: protein: recombinant; tags: N-terminal GST; dsDNA, one strand shown. A digest of the protocol:
as §1

Assay [18] addresses ETV6 (Homo sapiens, UniProt P41212 1-452). To be noted: protein: recombinant; tags: N-terminal GST; dsDNA, one strand shown. In short, it runs like this:
as §1

Sequence of ETV1 (P50549 whole entry): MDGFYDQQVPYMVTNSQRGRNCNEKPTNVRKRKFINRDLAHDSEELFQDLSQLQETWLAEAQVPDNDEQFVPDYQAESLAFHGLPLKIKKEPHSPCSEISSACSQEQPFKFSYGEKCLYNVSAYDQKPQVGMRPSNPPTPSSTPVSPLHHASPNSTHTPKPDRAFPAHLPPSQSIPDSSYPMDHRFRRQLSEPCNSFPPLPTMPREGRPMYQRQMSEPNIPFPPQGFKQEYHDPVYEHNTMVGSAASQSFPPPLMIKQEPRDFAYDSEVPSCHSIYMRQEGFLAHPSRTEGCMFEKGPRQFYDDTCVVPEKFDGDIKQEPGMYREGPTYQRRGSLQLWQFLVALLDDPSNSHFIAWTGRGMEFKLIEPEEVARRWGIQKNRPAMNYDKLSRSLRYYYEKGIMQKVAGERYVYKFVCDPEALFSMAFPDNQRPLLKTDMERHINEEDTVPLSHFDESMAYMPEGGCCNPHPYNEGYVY
Sequence of ETV5 (P41161 whole entry): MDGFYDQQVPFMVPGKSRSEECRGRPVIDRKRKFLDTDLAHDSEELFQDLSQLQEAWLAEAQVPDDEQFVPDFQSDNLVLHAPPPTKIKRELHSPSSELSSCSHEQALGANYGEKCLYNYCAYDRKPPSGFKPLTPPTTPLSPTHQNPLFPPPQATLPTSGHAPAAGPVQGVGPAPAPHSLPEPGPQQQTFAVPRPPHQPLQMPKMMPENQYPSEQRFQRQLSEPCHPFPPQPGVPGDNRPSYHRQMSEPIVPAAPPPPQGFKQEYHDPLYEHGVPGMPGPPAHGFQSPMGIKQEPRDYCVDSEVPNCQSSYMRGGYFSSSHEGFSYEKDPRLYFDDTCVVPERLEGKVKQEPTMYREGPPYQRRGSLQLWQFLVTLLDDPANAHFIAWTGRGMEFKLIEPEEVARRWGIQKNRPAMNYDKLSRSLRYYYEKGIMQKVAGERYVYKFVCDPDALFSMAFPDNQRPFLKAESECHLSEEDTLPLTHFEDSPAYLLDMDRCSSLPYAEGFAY
Sequence of ELF4 (Q99607 whole entry): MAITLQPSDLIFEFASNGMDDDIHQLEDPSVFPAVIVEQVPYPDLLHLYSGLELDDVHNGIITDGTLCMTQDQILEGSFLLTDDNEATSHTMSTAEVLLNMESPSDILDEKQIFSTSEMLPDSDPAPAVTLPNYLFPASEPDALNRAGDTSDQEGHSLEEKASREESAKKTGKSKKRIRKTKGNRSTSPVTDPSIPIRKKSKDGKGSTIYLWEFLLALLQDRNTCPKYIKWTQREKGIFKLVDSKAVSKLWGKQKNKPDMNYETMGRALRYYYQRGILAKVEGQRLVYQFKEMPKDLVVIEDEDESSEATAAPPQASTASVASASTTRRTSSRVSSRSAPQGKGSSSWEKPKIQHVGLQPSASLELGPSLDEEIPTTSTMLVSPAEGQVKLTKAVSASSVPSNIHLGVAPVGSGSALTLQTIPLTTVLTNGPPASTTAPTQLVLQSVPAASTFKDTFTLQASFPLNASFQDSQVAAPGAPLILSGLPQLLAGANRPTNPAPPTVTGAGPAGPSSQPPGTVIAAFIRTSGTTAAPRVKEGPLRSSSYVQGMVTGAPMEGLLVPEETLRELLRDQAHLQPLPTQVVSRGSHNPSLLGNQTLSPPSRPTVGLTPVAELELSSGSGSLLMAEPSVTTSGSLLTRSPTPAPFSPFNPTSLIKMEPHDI
Sequence of CRX (O43186 whole entry): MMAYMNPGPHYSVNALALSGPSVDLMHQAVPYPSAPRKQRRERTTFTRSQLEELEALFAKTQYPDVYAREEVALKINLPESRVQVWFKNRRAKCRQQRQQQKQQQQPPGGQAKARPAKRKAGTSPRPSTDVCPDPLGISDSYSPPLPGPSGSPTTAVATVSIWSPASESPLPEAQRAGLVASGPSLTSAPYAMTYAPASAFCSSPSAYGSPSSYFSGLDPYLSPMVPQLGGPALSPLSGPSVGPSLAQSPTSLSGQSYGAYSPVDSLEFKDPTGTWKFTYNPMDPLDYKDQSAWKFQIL
Sequence of ETV6 (P41212 whole entry): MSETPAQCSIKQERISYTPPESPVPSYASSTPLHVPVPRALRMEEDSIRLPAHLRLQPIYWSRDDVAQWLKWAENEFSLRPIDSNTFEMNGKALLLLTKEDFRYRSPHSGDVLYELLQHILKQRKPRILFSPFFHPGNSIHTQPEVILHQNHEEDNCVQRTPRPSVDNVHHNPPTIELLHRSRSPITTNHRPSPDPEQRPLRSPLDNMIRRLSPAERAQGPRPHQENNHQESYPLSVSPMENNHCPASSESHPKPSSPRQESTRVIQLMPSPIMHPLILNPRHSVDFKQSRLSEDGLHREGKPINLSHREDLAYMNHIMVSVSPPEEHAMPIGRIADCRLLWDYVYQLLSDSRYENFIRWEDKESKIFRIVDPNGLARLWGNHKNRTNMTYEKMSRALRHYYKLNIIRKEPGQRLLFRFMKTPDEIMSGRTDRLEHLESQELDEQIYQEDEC

As for TCTTTA, the binding signal was 1.22 fold enrichment (6-mer frequency, TF over GST control) in [1]; 1.16 fold enrichment (6-mer frequency, TF over GST control) in assay [2]; 1.5 fold enrichment (6-mer frequency, TF over GST control) in [3]; 1.22 fold enrichment (6-mer frequency, TF over GST control) in assay [4]; 1.21 fold enrichment (6-mer frequency, TF over GST control) in assay [5]; 1.3 fold enrichment (6-mer frequency, TF over GST control) in assay [6]. Moreover, the binding signal in assay [7] is 1.31 fold enrichment (6-mer frequency, TF over GST control); in [8] it was 1.36 fold enrichment (6-mer frequency, TF over GST control); in [9], 1.93 fold enrichment (6-mer frequency, TF over GST control); in assay [10], 1.25 fold enrichment (6-mer frequency, TF over GST control); in assay [11], 1.1 fold enrichment (6-mer frequency, TF over GST control); in assay [12], 1.4 fold enrichment (6-mer frequency, TF over GST control). Further, the binding signal in assay [13] was 1.2 fold enrichment (6-mer frequency, TF over GST control); in assay [14] it was 1.2 fold enrichment (6-mer frequency, TF over GST control); in assay [15] it was 1.25 fold enrichment (6-mer frequency, TF over GST control); in [16], 1.19 fold enrichment (6-mer frequency, TF over GST control); in assay [17] it was 1.25 fold enrichment (6-mer frequency, TF over GST control); in assay [18], 1.22 fold enrichment (6-mer frequency, TF over GST control).
